Assay [1] in a line: Viability qHTS for spleen associated tyrosine kinase inhibitor (SYKi) naive MV4-11 cells (AID 1963823). Also: nearly all actives have a fitted effect of over 40% in size. As to conditions: MV4-11 AML viability, CellTiter-Glo luminescence, 72 h; series mostly up to 45 µM. The essentials:
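Viability of MV4-11 AML cells lacking prior SYK inhibitor exposure is scored by CellTiter-Glo luminescence following 72 hr compound incubation at 37 C, 5% CO2, seeded at 500 cells per well.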
(In general: In qHTS, concentration-response curves come from the screen itself.)

Assay [2] can be described thus: Viability qHTS for spleen associated tyrosine kinase inhibitor (SYKi) drug resistant MV4-11 cells (AID 1963824). Also: nearly all actives have a fitted effect of over 35% in size. As to conditions: SYKi-resistant MV4-11 viability, CellTiter-Glo, 72 h; series mostly up to 45 µM. A digest of the protocol: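 SYK inhibitor-resistant MV4-11 AML cells, 500 per well, added to predispensed compounds and incubated 72 hr at 37 C, 5% CO2. Viability measured by CellTiter-Glo luminescence after 10 min at room temperature.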

Records with an inconclusive call do not appear. Values without a mark were called inactive. Active and inactive are the calls of the source. Calls follow the shape of the dose curve; as a rule, active = well fitted cell-killing curve with a large enough effect; inconclusive = small, poorly fitted or top-dose-only effect, or effect the other way; inactive = no such curve, though single readings can be large or run the other way.
Potency is read from the fitted curve at half-maximal effect.

Regarding `Cc1cc(C)cc(C(=O)NOCCCCCC(=O)NO)c1`, the Potency in assay [1] is 0.92 µM (active); in assay [2], 0.58 µM (active).

On to `CC1(C)CC[C@]2(C(=O)O)CC[C@]3(C)C(=CCC4[C@@]5(C)C[C@H](O)[C@H](O[C@@H]6O[C@H](CO)[C@@H](O)[C@H](O)[C@H]6O)[C@@](C)(CO)C5[C@H](O)C[C@]43C)[C@@H]2C1` (some centres not stated), for which the Potency entry in assay [1] and in assay [2] was “inactive” throughout.

Regarding `CCN(CC)CCN(Cc1ccc(-c2ccc(C(F)(F)F)cc2)cc1)C(=O)Cn1c(SCc2ccc(F)cc2)nc(=O)c2c1CCC2`, the Potency was 2.91 µM (active) in assay [1] and 3.26 µM (active) in assay [2].

Consider `COc1cc(C(C)C)c(Oc2cnc(N)nc2N)cc1I`, for which the Potency in assay [1] and in assay [2] was 10.3 µM (active) in each case.

In the case of `C=C(C=O)[C@]1(O)C[C@@]2(C)C(=CC1=O)C=C[C@H](OC(=O)/C=C/C=C/[C@H](C)CC)[C@@H]2C`, the Potency in assay [1] is 1.12 µM (active); in assay [2], 0.796 µM (active).

Consider `NC(=O)CCCSc1nc(N)nc(-c2c(Cl)cc3c4c(cccc24)COC3)n1`, for which the Potency in assay [1] was 0.0651 µM (active); in assay [2], 0.092 µM (active).

Turning to `C/C(CO)=C1/CCC23COC(C2)C(O)(C(=O)O)CCC13` (configuration not stated), the Potency result in assay [1] and in assay [2] was “inactive” in each case.

In the case of `CCOC(=O)[C@@H](N)Cc1ccc(-c2cc(O[C@H](c3ccc(Cl)cc3-n3ccc(C)n3)C(F)(F)F)nc(N)n2)cc1`, the Potency in assay [1] was 8.33 µM (active); in assay [2], 4.17 µM (active).

For the compound `Cc1cc(N2CCCCC2)nc2ccccc12`, the Potency entry in assay [1] and in assay [2] was “inactive” each time.

On to `O=C(/C=C/c1ccc(O)cc1)N[C@@H](Cc1ccc(O)cc1)C(=O)O`, for which the Potency entry in assay [1] and in assay [2] was “inactive” in each case.

Take `CC(=O)OCC1OC(O[C@H]2CC[C@]34C[C@]35CC(O)[C@]3(C)[C@@H]([C@H](C)CC/C=C(\C)C(=O)O)C(O)C[C@@]3(C)C5CC[C@H]4C2(C)C)C(O)C(O)C1OC1OCC(O)C(O)C1O` (some centres not stated): the viability (% of control) in assay [1] was 62.3% [at 9.25 µM]. In addition, the viability, % of control in assay [2] was 79.7% [at 9.25 µM].

`CCOc1ccc(-c2cc(NC(=O)c3c(F)cccc3F)c(C(=O)O)s2)cc1`: the Potency result in assay [1] and in assay [2] was “inactive” in each case.

On to `COc1c(C)cnc(Cn2cc(C#CCC(C)(C)O)c3c(Cl)nc(N)nc32)c1C`, for which the Potency in assay [1] was 0.0116 µM (active); in assay [2] it was 0.0206 µM (active).

With `N#C/C(=C1/Nc2ccccc2S1)c1ccnc(OCc2ccc(CN3CCOCC3)cc2)n1`, the values for the Potency in assay [1] and in assay [2] were 10.5 µM (active) and 8.33 µM (active), respectively.

For `COc1c(CCC(=O)O)cccc1O[C@@H]1O[C@H](CO)[C@@H](O)[C@H](O)[C@H]1O`, the Potency entry in assay [1] and in assay [2] was “inactive” throughout.

Take `CC(=O)N[C@H]1[C@H](O[C@H]2CC[C@@]3(C)C(CC[C@]4(C)C3CC=C3C5CC(C)(C)CC[C@]5(C(=O)O)[C@H](O)C[C@]34C)C2(C)C)O[C@H](CO[C@@H]2OC[C@H](O)[C@H](O)[C@H]2O[C@@H]2OC[C@@H](O)[C@H](O)[C@H]2O)[C@@H](O)[C@@H]1O` (some centres not stated): in assay [1], the viability (% of control) is 83.2% [at 9.25 µM]. Also, the viability, % of control in assay [2] was 113% [at 9.25 µM].

For the compound `O=C(/C=C/c1ccc(O)cc1)OC[C@]12O[C@H]1[C@@H](O)[C@@H]1C=CO[C@@H](O[C@@H]3O[C@H](CO)[C@@H](O)[C@H](O)[C@H]3O)[C@@H]12`, the Potency entry in assay [1] and in assay [2] was “inactive” throughout.

Take `O=C(NCCO)c1cc(C(=O)NCCO)cc(C(=O)NCCO)c1`: the Potency result in assay [1] and in assay [2] was “inactive” throughout.

On to `Cc1nnsc1C(=O)Nc1ccc(-n2nc(C(F)(F)F)cc2C(F)(F)F)cc1`, for which the Potency in assay [1] was 18.4 µM (active); in assay [2] it was 16.4 µM (active).

On to `Cc1[nH]c2ccccc2c1C1=C(NCCc2ccc(F)cc2)C(=O)N(C)C1=O`, for which the Potency in assay [1] was 16.4 µM (active); in assay [2], 11.6 µM (active).

In the case of `O=C(O[C@H]1[C@H](Oc2ccc(O)cc2CO)O[C@H](CO)[C@@H](O)[C@@H]1O)c1ccccc1`, the Potency result in assay [1] and in assay [2] was “inactive” each time.

With `COc1ccc(/C=C\C(=O)O)c(O[C@@H]2O[C@H](CO)[C@@H](O)[C@H](O)[C@H]2O)c1`, the Potency entry in assay [1] and in assay [2] was “inactive” each time.

Regarding `COc1c(Nc2ncc(Cl)c(N[C@H]3[C@@H](C(N)=O)[C@@H]4C=C[C@H]3C4)n2)ccc2c1CC[C@@H](N1CCOCC1)CC2`, the Potency in assay [1] was 0.231 µM (active); in assay [2] it was 0.291 µM (active).

For the compound `Nc1nc(COC(=O)c2ccc([N+](=O)[O-])cc2)nc(Nc2ccccc2)n1`, the Potency result in assay [1] and in assay [2] was “inactive” in each case.

As to `C[C@@H]1O[C@@H](OC[C@H]2O[C@@H](Oc3cc(O)cc4c3C(=O)C(O)(Cc3ccc(O)cc3)O4)[C@H](O)[C@@H](O)[C@@H]2O)[C@H](O)[C@H](O)[C@H]1O` (some centres not stated), the Potency entry in assay [1] and in assay [2] was “inactive” in each case.

Turning to `COc1cc(C[C@H]2COC(=O)[C@@H]2Cc2ccc(O)c(OC)c2)ccc1O`, the Potency entry in assay [1] and in assay [2] was “inactive” throughout.
